From PubChem BioAssay (NCI)
The panel holds about 79,000 compounds, 15% with a hit somewhere; the sample as a whole holds those more often. Cut-off read from the data, not from the text of the source: active = growth inhibition above about 70%; inactive = the rest. Where a SMILES comes first, the peptide text is derived from it. The star is where a group is joined. Trt = c1ccc(C(c2ccccc2)(c2ccccc2)*)cc1; Benzhydryl = c1ccc(C(c2ccccc2)*)cc1; Cbz = O=C(OCc1ccccc1)*

Experiments:
[1] = NCI Yeast Anticancer Drug Screen. Data for the rad50 strain (AID 155);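 note: 0% = growth of vehicle-only cultures of the same strain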; details: S. cerevisiae rad50 strain growth inhibition; at 50.0 µM; stronger effect = higher value
Summary of the method: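 Compounds were tested on a yeast strain with an engineered DNA damage repair alteration; the reported value is growth inhibition normalised to vehicle treatment.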

[2] = NCI Yeast Anticancer Drug Screen. Data for the mec2-1 strain (AID 157); details: S. cerevisiae mec2-1 strain, at 50.0 µM, stronger effect = higher value
Summary of the method: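 Strain: mec2-1 (DNA repair/cell cycle alteration). Compound exposure, then growth measured; inhibition expressed relative to vehicle.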

[3] = NCI Yeast Anticancer Drug Screen. Data for the sgs1 mgt1 strain (AID 161);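 note: 0% = growth of cultures given vehicle only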; details: S. cerevisiae sgs1 mgt1 strain, at 50.0 µM, stronger effect = higher value
Summary of the method: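 Read-out: growth inhibition vs vehicle controls. Cells: mutant yeast strain deficient in DNA damage repair.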

[4] = NCI Yeast Anticancer Drug Screen. Data for the cln2 rad14 strain (AID 165);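 note: 0% = growth equal to vehicle treated cultures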; details: S. cerevisiae cln2 rad14 strain, at 50.0 µM, stronger effect = higher value
Summary of the method: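 Compounds are applied to the cln2 rad14 yeast strain, and growth is then compared with that of vehicle-treated cultures to give inhibition.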

[5] = NCI Yeast Anticancer Drug Screen. Data for the bub3 strain (AID 167); details: S. cerevisiae bub3 mutant strain, at 50.0 µM, stronger effect = higher value
Summary of the method: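 Growth of a checkpoint-deficient yeast mutant is measured after compound exposure. Values represent inhibition relative to vehicle.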

[6] = NCI Yeast Anticancer Drug Screen. Data for the mlh1 rad18 strain (AID 175); details: S. cerevisiae mlh1 rad18 strain growth inhibition; at 50.0 µM; stronger effect = higher value
Summary of the method: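 Read-out is yeast growth inhibition, calculated against vehicle-only controls. The compound was applied to a strain engineered with DNA damage repair alterations.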

Measured: growth inhibition

COc1ccc(C#CC(O)C(F)(F)F)cc1 (stereo unspecified)
inactive: [1] -7.9% | [2] -20.4% | [3] -8.35% | [4] -18.4% | [5] -46% | [6] -11.5%

CC1(C)C(=O)/C=C\C(=O)C(C)(C)C2=CC=C(O2)C(C)(C)C(=O)C(Br)C(Br)C(=O)C(C)(C)C2=CC=C1O2 (stereo unspecified)
inactive: [1] -20.4% | [2] -18.1% | [3] -68.5% | [4] 5.6% | [5] -34.9% | [6] -27.6%

CC(=O)Nc1ccc(-c2nnc(SCC(=O)Nc3ccc(C)cc3)o2)cc1
inactive: [1] -15% | [2] -5.5% | [3] -5.8% | [4] 8.4% | [5] -13.7% | [6] -38.3%

C[N+](C)(C)CC(=O)N/N=C/c1oc(-c2cccc([N+](=O)[O-])c2)c(-c2cccc([N+](=O)[O-])c2)c1[N+](=O)[O-]
inactive: [1] 19.4% | [2] 11.7% | [3] 11.8% | [4] 16.3% | [5] -19% | [6] 3.35%

COc1ccc(N=C(N)N2CCCc3ccccc32)cc1
inactive: [1] -5.25% | [2] 17.9% | [3] 0.55% | [4] -84.9% | [5] 1.4% | [6] 0.4%

CSc1nc(N)cc(Cl)n1
inactive: [1] 7.75% | [2] -25.5% | [3] -12.4% | [4] 5.85% | [5] -1.9% | [6] -9.7%

O=C(O)c1ccccc1Nc1ccccc1[N+](=O)[O-]
inactive: [1] -4% | [2] 22.5% | [3] 17.2% | [4] 8.15% | [5] 27.1% | [6] 17.6%

CCCNC(C#N)c1ccc(C(C#N)NCCC)cc1 (stereo unspecified)
inactive: [1] -4.6% | [2] -10.4% | [3] -12.6% | [4] -5.9% | [5] -23.8% | [6] -7.8%

COc1cc2c(cc1O)CN1Cc3c(ccc(OC)c3O)C2C1 (stereo unspecified)
inactive: [1] -16% | [2] -14.4% | [3] -1.8% | [4] -1.15% | [5] -11.5% | [6] 0.65%

NC1=NN(c2ccccc2)C(=O)C1/C(=N\NC(=O)c1cc2ccccc2cc1O)C(=O)Nc1ccc(Cl)cc1 (stereo unspecified)
inactive: [1] 40.5% | [2] 21.9% | [3] -7.4% | [4] 24.8% | [5] 22.8% | [6] 49.5%

COc1ccc(C(=O)c2ccccc2C(=O)c2ccc(OC)cc2)cc1
inactive: [1] -22.1% | [2] 16.1% | [3] -1.4% | [4] -37.8% | [5] -7.7% | [6] 6.95%

COc1cc2c(cc1OC)C(=O)/C(=C/c1ccc(O)cc1)CC2
inactive: [1] 36.5% | [2] -8.9% | [3] 43.5% | [4] 24.9% | [5] 23.2% | [6] 22.4%

COC(=O)C(Cc1ccccc1)NC(=O)C(Cc1ccccc1)NC(=O)CNC(=O)C(CSC(c1ccccc1)c1ccccc1)NC(=O)C(CSC(c1ccccc1)(c1ccccc1)c1ccccc1)NC(=O)OCc1ccccc1 (stereo unspecified) (Cbz-C(Trt)C(Benzhydryl)GFF-OMe; configuration not given here)
inactive: [1] -5.55% | [2] 25.4% | [3] 19% | [4] -14.9% | [5] -9.8% | [6] 28.1%

Cc1nccc2cccc(CNC(C)C)c12
inactive: [1] 3.7% | [2] 2.7% | [3] 4.1% | [4] 7% | [5] -11.2% | [6] -4.25%

CCCC1OCC(CC)([N+](=O)[O-])CO1 (stereo unspecified)
inactive: [1] 19.6% | [2] 15.7% | [3] 18.1% | [4] 9.3% | [5] -0.85% | [6] -5.7%

CC(C)C(CCN1CCCC1(C)C)(C(N)=O)c1ccccc1 (stereo unspecified)
inactive: [1] -4.85% | [2] -12.6% | [3] -4.2% | [4] -34% | [5] 9.6% | [6] 7.75%

N#C/C(N)=C(\C#N)N=CN
inactive: [1] -5.5% | [2] 5.5% | [3] -7.1% | [4] 34% | [5] -22.3% | [6] -27.9%

CCCOC(=O)c1ccccc1C(=O)OC1CCCCC1
inactive: [1] 8% | [2] -2.05% | [3] 9.2% | [4] -18% | [5] -2.4% | [6] -8.65%

Cc1cccc(C)c1C
inactive: [1] 4.8% | [2] -5% | [3] 9.85% | [4] -3.05% | [5] -0.65% | [6] -15.1%

CC(C)C(NC(=O)CI)C(=O)Nc1ccc(C(=O)O)c(O)c1 (stereo unspecified)
inactive: [1] 24.2% | [2] 20.5% | [3] 5.7% | [4] -11.6% | [5] 7.1% | [6] 24.1%

CC(Sc1ccccc1)C(CO)(CO)[N+](=O)[O-] (stereo unspecified)
inactive: [1] -15.1% | [2] 1.8% | [3] 28.4% | [4] 9.4% | [5] -14.6% | [6] 28.4%

CN(/N=C/C=N/N(C)C1=NCCCCN1)C1=NCCCCN1
inactive: [1] -13.6% | [2] -11.3% | [3] -22.2% | [4] 0.7% | [5] 7.55% | [6] -11.8%

Cc1cccc(Cl)c1OCC(=O)O
inactive: [1] -1.25% | [2] -8.55% | [3] -1.95% | [4] -35.8% | [5] -20.8% | [6] -13.2%

COc1cc(C)c(N)cc1N
inactive: [1] -2.7% | [2] -16.9% | [3] 11.3% | [4] -14% | [5] -1% | [6] 15.7%

CC(=O)CC(=O)Nc1ccc(Cc2ccc(Br)cc2)cc1
inactive: [1] 23.7% | [2] -5.55% | [3] 9.55% | [4] 18.5% | [5] 4.15% | [6] 18.9%

COC(=O)C(CC1=C(O)Nc2ccccc2N1)/C(=N/NC(N)=O)C(=O)Nc1ccccc1C (stereo unspecified)
inactive: [1] 11.4% | [2] 9% | [3] 13.6% | [4] -17.6% | [5] -5.5% | [6] -46.4%

N=C(c1ccc2ccccc2c1)c1ccccc1Cc1ccccc1
inactive: [1] 17.2% | [2] -24.2% | [3] 6.15% | [4] -52.5% | [5] 9.35% | [6] 24.2%

COc1cccc2c1CCC1=CC(=O)CCC12C (stereo unspecified)
inactive: [1] 22.1% | [2] 5.5% | [3] 17.9% | [4] 28.8% | [5] 16.9% | [6] -0.65%

Cc1ccc(S(=O)(=O)NC(=O)NCc2cccc(Cl)c2)cc1
inactive: [1] -0.3% | [2] 28.2% | [3] 19.8% | [4] -15.6% | [5] 13.9% | [6] 6.3%

CC12CC(O)C(C=C1c1ccccc1)C2(C)C (stereo unspecified)
inactive: [1] -7.55% | [2] -0.95% | [3] 0.85% | [4] -14% | [5] -13.1% | [6] 1.45%

O=S1(=O)Cc2ccccc2O1
inactive: [1] 4.25% | [2] 5.2% | [3] 28.6% | [4] -3.2% | [5] -19% | [6] 33%

O=C(OCCCl)C1OC(n2cc(F)c(=O)[nH]c2=O)CC1O (stereo unspecified)
inactive: [1] 23.4% | [2] 3.35% | [3] 2.5% | [4] 8.7% | [5] 2.55% | [6] -3.1%

NC(CSS(=O)(=O)c1ccccc1)C(=O)O (stereo unspecified)
inactive: [1] 4% | [2] -37.5% | [3] -0.75% | [4] 0.5% | [5] -10.6% | [6] 0.3%

CC(C)CC(N)C(=O)OCN1C(=O)C2C3C=CC(C2C1=O)C1C2C(=O)N(COC(=O)C(N)CC(C)C)C(=O)C2C31 (stereo unspecified)
inactive: [1] 16.1% | [2] 15.6% | [3] 5.05% | [4] 36.5% | [5] -0.05% | [6] 9.7%

CCOc1cc2c(cc1C/C=C/c1ccc(OC)cc1)OCO2
inactive: [1] 26.4% | [2] 12.6% | [3] 37.4% | [4] -0.75% | [5] 41.8% | [6] 5.05%

O=S(=O)(c1ccccc1)n1c2c(c3ccccc31)Cc1ccccc1-2
inactive: [1] -3.75% | [2] 0.75% | [3] -16.9% | [4] -8.4% | [5] -2.1% | [6] -6.55%

O=CNn1cn[nH]c1=S
inactive: [1] 1.9% | [2] -2.65% | [3] -17.6% | [4] 4.25% | [5] 8.75% | [6] 6.95%

CN1CCN(c2c3c(nc4ccccc24)CCCC3)CC1
inactive: [1] -6.45% | [2] 2% | [3] -2.4% | [4] -40.2% | [5] -10.3% | [6] -22%

CCOC(=O)Oc1ccc(C(=O)Oc2cc(Cl)c(Cl)cc2Cl)cc1OC
inactive: [1] 3.9% | [2] 4.7% | [3] 3.25% | [4] 18% | [5] -13.9% | [6] 7%

O=COCCO
inactive: [1] -12.6% | [2] -5.6% | [3] 7.6% | [4] -9.85% | [5] 1.75% | [6] -9.1%

COCCC(=O)SCc1ccccc1
inactive: [1] 9.55% | [2] -45.3% | [3] -9.2% | [4] -35.6% | [5] -16.5% | [6] 1%
